Measured values from PubChem BioAssay.
The source made the active and inactive calls.

What was measured:
[1] = binders of probe aFSTL3 on microarray, primary screen, stem cell growth factor project, biochemical, small-molecule microarray, fluorescence 635/667 (AID 1064); conditions: higher = more signal;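 note: measures binding of the biotinylated anti-FSTL3 antibody to printed compounds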
[2] = binders from COS7 lysate, DM2A8 probe, primary screen, torsin A project, cell lysate, small-molecule microarray, fluorescence 635/667 (AID 1065); conditions: higher = more signal, COS7 lysate expressing mutant human TOR1A
[3] = binders of probe aFGF2 on microarray, primary screen, stem cell growth factor project, biochemical, small-molecule microarray, fluorescence 635/667 (AID 1067); conditions: higher = more signal;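 note: measures binding of biotinylated aFGF2 protein to printed compounds on slides; z-score merges feature fluorescence and signal-to-noise across triplicate slides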
[4] = binders of probe aFGF10 on microarray, primary screen, stem cell growth factor project, biochemical, small-molecule microarray, fluorescence 635/667 (AID 1071); conditions: higher = more signal;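 note: score merges 667 nm spot intensity and signal to noise from triplicate slides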
[5] = target: Neurogenic locus notch homolog protein 2 (Homo sapiens) (UniProt Q04721); test: Notch2 binders on small-molecule microarrays, primary screen, biochemical, small-molecule microarray, 635 nm fluorescence, stem cell growth factors (AID 1073); conditions: Notch2 binding, higher = more signal
[6] = target: Pro-neuregulin-1, membrane-bound isoform (Homo sapiens) (UniProt Q02297); test: NRG1 binders on small-molecule microarrays, primary screen, psychiatric disease protein project, biochemical, small-molecule microarray, fluorescence 635/667 (AID 1075); conditions: NRG1 binding, 635 nm fluorescence, higher = more signal;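 note: score combines 667 nm spot fluorescence with signal to noise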
[7] = tested on: Neuregulin-1 EGF-like domain; test: binders of neuregulin-1 EGF-like domain, primary screen, biochemical, small-molecule microarray, 635 nm fluorescence (AID 1081); conditions: small-molecule microarray binding, higher = more signal;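 note: binding of the protein to compounds printed on small-molecule microarray slides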
[8] = FRG1 promoter luciferase signal modulators, primary screen, FRG1 inhibition for FSHD, cell-based, C2C12 myotubes, firefly/Renilla luciferase, luminescence (AID 1084); conditions: higher = more signal, called active from +8 up or from −8 down
[9] = binders of probe aFST on microarray, primary screen, stem cell growth factor project, biochemical, small-molecule microarray, fluorescence 635/667 (AID 1086); conditions: higher = more signal;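 note: score merges 667 nm fluorescence with signal-to-noise of each printed compound spot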
[10] = binders of probe aHhip on microarray, primary screen, stem cell growth factor project, biochemical, small-molecule microarray, fluorescence 635/667 (AID 1087); conditions: higher = more signal;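 note: score merges spot fluorescence at 667nm with spot signal to noise ratio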

Chain of Neurogenic locus notch homolog protein 2 (Homo sapiens) (Q04721 whole entry, looked up, canonical isoform): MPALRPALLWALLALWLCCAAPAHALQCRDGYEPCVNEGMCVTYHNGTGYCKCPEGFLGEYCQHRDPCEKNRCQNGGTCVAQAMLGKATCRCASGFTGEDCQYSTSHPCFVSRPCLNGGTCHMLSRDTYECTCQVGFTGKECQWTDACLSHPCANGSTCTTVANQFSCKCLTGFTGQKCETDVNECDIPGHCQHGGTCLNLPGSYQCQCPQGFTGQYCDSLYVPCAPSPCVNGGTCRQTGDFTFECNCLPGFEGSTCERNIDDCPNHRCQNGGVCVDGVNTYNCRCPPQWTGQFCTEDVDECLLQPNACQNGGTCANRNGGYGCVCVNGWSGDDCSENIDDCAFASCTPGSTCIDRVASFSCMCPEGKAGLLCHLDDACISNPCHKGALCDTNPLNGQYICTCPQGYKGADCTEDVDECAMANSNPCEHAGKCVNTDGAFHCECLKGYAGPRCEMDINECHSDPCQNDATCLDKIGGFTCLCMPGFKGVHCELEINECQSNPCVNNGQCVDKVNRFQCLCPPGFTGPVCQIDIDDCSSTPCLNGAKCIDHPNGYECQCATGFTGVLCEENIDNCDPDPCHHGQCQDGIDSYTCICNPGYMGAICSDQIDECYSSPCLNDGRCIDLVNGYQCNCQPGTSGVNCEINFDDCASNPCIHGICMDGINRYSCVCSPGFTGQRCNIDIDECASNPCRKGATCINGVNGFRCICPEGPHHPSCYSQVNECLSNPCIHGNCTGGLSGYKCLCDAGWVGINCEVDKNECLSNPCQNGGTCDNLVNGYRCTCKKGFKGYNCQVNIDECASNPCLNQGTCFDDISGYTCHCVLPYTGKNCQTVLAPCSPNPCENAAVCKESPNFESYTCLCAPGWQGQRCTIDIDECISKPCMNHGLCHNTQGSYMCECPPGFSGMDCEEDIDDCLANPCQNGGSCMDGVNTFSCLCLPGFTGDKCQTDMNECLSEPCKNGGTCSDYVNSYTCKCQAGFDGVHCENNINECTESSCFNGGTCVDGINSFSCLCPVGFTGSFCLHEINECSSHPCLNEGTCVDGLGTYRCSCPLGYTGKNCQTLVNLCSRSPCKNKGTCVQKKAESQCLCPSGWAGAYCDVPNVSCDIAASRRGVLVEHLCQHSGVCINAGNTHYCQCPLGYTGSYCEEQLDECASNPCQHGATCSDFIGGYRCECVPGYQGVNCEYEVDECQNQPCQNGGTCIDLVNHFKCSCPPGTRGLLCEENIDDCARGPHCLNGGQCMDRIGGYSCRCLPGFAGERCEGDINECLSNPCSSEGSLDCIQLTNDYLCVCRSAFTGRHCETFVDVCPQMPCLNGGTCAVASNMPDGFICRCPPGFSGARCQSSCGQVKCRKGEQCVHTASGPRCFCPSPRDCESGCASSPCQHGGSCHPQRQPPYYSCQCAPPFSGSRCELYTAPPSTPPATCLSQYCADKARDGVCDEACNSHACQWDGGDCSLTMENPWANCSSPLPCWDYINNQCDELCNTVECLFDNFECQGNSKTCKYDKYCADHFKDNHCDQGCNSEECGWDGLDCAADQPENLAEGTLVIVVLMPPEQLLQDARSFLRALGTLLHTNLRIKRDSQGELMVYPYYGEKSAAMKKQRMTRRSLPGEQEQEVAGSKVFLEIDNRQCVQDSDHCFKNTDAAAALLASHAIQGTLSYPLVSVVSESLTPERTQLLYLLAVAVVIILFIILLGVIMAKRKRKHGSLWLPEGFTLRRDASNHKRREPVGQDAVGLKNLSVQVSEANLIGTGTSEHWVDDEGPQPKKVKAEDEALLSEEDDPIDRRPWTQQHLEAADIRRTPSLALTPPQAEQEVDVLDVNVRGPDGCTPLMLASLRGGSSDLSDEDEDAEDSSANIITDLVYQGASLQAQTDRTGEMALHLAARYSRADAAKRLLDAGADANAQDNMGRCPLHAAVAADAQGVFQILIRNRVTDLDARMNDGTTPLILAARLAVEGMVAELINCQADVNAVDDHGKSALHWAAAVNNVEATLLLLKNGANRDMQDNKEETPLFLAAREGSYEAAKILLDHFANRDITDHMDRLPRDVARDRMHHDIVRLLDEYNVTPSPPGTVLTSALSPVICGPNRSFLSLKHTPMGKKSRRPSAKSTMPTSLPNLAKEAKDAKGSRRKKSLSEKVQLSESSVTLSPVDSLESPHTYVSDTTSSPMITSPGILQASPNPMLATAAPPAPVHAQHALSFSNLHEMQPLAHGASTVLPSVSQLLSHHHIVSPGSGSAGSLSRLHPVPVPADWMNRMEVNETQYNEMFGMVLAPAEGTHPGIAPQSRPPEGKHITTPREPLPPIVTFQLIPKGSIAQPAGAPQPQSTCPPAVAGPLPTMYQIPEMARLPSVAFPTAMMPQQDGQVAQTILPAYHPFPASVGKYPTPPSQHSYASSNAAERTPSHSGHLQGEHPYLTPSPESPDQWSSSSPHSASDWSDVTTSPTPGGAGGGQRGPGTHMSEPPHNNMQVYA
Chain of Pro-neuregulin-1, membrane-bound isoform (Homo sapiens) (Q02297 whole entry, looked up, the tested form may be a part, canonical isoform): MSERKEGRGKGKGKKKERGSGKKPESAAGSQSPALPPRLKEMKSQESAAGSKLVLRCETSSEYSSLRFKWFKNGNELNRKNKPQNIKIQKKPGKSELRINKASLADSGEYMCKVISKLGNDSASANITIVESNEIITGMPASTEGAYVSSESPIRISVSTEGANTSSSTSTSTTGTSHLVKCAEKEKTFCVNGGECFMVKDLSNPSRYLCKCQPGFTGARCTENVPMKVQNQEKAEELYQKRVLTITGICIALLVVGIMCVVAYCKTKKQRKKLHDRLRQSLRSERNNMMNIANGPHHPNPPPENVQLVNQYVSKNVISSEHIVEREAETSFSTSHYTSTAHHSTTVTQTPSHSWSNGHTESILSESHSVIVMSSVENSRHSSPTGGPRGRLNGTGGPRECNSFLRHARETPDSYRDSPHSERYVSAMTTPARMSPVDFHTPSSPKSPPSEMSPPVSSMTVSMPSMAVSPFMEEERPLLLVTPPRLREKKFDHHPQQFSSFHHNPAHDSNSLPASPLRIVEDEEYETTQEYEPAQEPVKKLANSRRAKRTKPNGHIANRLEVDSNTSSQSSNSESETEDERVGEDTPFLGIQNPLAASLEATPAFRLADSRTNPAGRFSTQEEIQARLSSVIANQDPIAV

Row | SMILES | composite z-score [1] | composite z-score [2] | composite z-score [3] | composite z-score [4] | composite z-score [5] | composite z-score [6] | composite z-score [7] | z-score [8] | composite z-score [9] | composite z-score [10]
1 | O=C1C[C@@H](O)[C@@H](O)[C@@H]2[C@@H]3C(=O)N(C4CCCCC4)C(=O)[C@@H]3CC[C@H]12 | -0.472 | 0.176 | -0.0638 | 0.593 | 0.698 | 0.0523 | 0.797 | 0.65 (inactive) | -0.22 | -0.511
2 | COCCOC(=O)N1C(=O)[C@@]2(c3cc(C#CC4(O)CCCCCC4)ccc31)[C@H](c1ccc(OCCO)cc1)N1[C@H](c3ccccc3)[C@H](c3ccccc3)OC(=O)[C@H]1[C@@H]2C(=O)NC[C@H](O)c1ccccc1 | -0.0536 | 1.11 | -0.0444 | 0.66 | 0.837 | 1.55 | 1.13 | -0.294 (inactive) | 0.29 | -0.0994
3 | O=C1c2ccccc2[C@@]2(Cc3ccccc3N(C3CC3)C2=O)[C@H](c2ccc(CO)cc2)N1Cc1ccccc1C(F)(F)F | 0.748 | -0.686 | -0.0507 | 0.157 | -1.11 | 0.809 | -0.0465 | -0.455 (inactive) | -0.0438 | 0.151
4 | C[C@@H]1C=CCC(=O)OC[C@H](C)C(=O)N2CCC[C@H]2C(=O)OC1 | -0.586 | 2.45 | -0.178 | 0.349 | 0.285 | -0.824 | 1.04 | 0.465 (inactive) | 0.165 | -0.0296
5 | O=C1[C@H]2[C@H]3[C@H](O)[C@H](O)CC(=NOC[C@@H](O)COCc4ccco4)[C@H]3CC[C@H]2C(=O)N1c1cccc(Oc2ccccc2)c1 | -0.0639 | 1.55 | -0.187 | -0.0105 | -1.31 | 0.141 | 0.603 | -0.425 (inactive) | -0.266 | -0.16
6 | C=COC[C@H]1CN2[C@@H](CC[C@@H](C)[C@@H]2c2ccc(Br)cc2)C(=O)O1 | -0.6 | 0.268 | -0.151 | 0.581 | 0.793 | 0.0578 | 1.12 | -0.688 (inactive) | 0.355 | 0.0373
7 | C=CC[C@@H]1C=C[C@H](ON=C2c3cc(OC)ccc3O[C@H](c3cccc(OC)c3)[C@H]2O)[C@@H](CO)O1 | -0.342 | 0.0359 | -0.1 | 0.415 | 0.144 | 0.0499 | -0.199 | -0.577 (inactive) | 0.127 | -0.0994
8 | CCCCCCc1nc(CCCc2cc3c(c(CCCCCC)n2)[Si](C(C)C)(C(C)C)O[C@H]3c2ccccc2)cc2c1[Si](C(C)C)(C(C)C)O[C@H]2c1ccccc1 | -0.342 | -0.244 | -0.109 | -0.217 | -0.253 | -0.47 | -0.744 | -0.364 (inactive) | 0.163 | -0.277
9 | [N-]=[N+]=NCc1ccccc1C[C@]1(C(=O)NCc2ccccc2)N=C(c2ccc(OCCCO)cc2)O[C@H]1c1ccccc1N=[N+]=[N-] | 0.741 | -0.0741 | -0.0231 | 1.13 | 1.22 | 0.799 | 1.01 | -1.34 (inactive) | 1.16 | 0.295
10 | CCOC(=O)[C@H](Cc1ccccc1)NC(=O)CCC1CC(OC(=O)NCc2ccc3c(c2)OCO3)CC2(CCCC(COC(=O)NCC(c3ccccc3)c3ccccc3)O2)O1 (stereo not given in full) | -0.655 | 0.805 | -0.151 | 0.211 | 0.883 | 0.716 | 1.03 | 1.26 (inactive) | 0.359 | -0.306
